The nature of assay [1]: CCTE_Simmons_MITO_inhib_resp_rate: CCTE's HepG2 Seahorse XF Respirometric Screening Assay at Inhibited Respiratory State [full ETC block], Simmons Lab (AID 2284006). To be noted: actives raise or lower the signal. In outline: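 Compound injected onto HepG2 cells (125 nM–100 uM final, 7 points); FCCP then rotenone/antimycin A added. Oxygen consumption read every 6 min (3 min mix, 3 min measure) for 72 min. Inhibited-state OCR fitted against DMSO.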

The nature of assay [2]: CCTE_Shafer_MEA_acute_spike_number: CCTE's Neural Acute Assay for Total Number of Spikes, Shafer Lab (AID 2284008).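 For AC50: curve fitted for decrease in spike count so AC50 reflects inhibitors.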 In a few lines: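 Cortical neurons from rat, matured to DIV 13 or 15 on microelectrode arrays, are recorded at 37 C before and during 40-min exposure to 0.03-40 uM compound. Wells need >/= 10 active electrodes.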
Assay [3] in a line: CCTE_Shafer_MEA_acute_firing_rate_mean: CCTE's Neural Acute Assay for Mean Firing Rate, Shafer Lab (AID 2284009).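 Note: analyzed for loss of signal so actives lower firing rate relative to DMSO.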 In outline:
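Rat primary cortical neurons on 48-well MEA plates, dosed at 0.03-40 uM on DIV 13 or 15; 40 min spontaneous activity recorded at 37 C before and after compound. Spike rate per electrode averaged per well, expressed as percent change from baseline.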

The nature of assay [4]: CCTE_Harrill_HTTr_Viability_MCF7: CCTE's 6-hour Cell Viability Assessment for the High-Throughput Transcriptomics (HTTr) Platform, in MCF-7 cells cultured in DMEM + 10% fetal bovine serum, Harrill Lab (AID 2284010). In a few lines: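 Cells were dosed with chemicals in an eight-point dilution series, imaged 6 hours later for propidium iodide uptake, and the endpoint was analyzed by bidirectional fitting against DMSO as negative control.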

Assay [5] in a line: CCTE_Harrill_HTTr_Apoptosis_MCF7: CCTE's 6-hour Apoptosis Assessment for the High-Throughput Transcriptomics (HTTr) Platform, in MCF-7 cells cultured in DMEM + 10% fetal bovine serum, Harrill Lab (AID 2284011). In a few lines:
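Cells are dosed with test chemicals at eight concentrations and imaged 6 hours later for caspase-3/7 activity using a green fluorogenic detection reagent. Activity is fitted in both directions against DMSO controls.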

Assay [6] can be described thus: CCTE_Harrill_HTTr_CellCount_MCF7: CCTE's Cell Proliferation Assessment for the High-Throughput Transcriptomics (HTTr) Platform, Harrill Lab (AID 2284012; active = hit-call score of the fitted dose curve at least 0.9, where 1 is the maximum;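 note: cells exposed to compound for six hours; intended direction is loss of nuclei count meaning fewer cells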). In a few lines: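 Chemicals in eight-point dilution series are added to MCF-7 cells for six hours, nuclei are stained with Hoechst and imaged, and per-well nuclei counts are fitted in both directions relative to DMSO controls.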

The nature of assay [7]: CCTE_Shafer_MEA_acute_burst_number: CCTE's Neural Acute Assay for Single-Electrode Bursts, Shafer Lab (AID 2284013). In outline:
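Primary rat cortical neurons on 16-electrode MEA wells, treated on DIV 13 or 15 with compound at 0.03-40 uM. Single-electrode burst count from 40-min recordings at 37 C before and after exposure; percent change from baseline per well, DMSO negative control.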

Assay [8] is described as follows: CCTE_Shafer_MEA_acute_burst_duration_mean: CCTE's Neural Acute Assay for Mean Burst Duration, Shafer Lab (AID 2284014).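 Note: hits are decreases in mean burst duration relative to DMSO controls.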 In a few lines:
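Rat primary cortical neurons on 48-well MEA, treated at DIV 13 or 15 with 0.03-40 uM in at least 3 wells. Value is percent change in mean burst duration, comparing 40 min recordings at 37 C before and during exposure.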

The nature of assay [9]: CCTE_Shafer_MEA_acute_per_burst_spike_number_mean: CCTE's Neural Acute Assay for Average Number of Spikes Per Burst, Shafer Lab (AID 2284015).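 Note: hits are decreases in mean spikes per burst versus baseline.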 In a few lines: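 Primary rat cortical neurons on 48-well MEA plates, treated on DIV 13 or 15 at 0.03-40 uM. Spontaneous activity recorded 40 min before and 40 min after compound at 37 C; percent change in mean spikes per single-electrode burst per well, fitted in the loss direction versus DMSO.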

Assay [10] in a line: CCTE_Simmons_MITO_viability: CellTiter-Glo Viability Assessment for CCTE's HepG2 Seahorse XF Respirometric Screening Assay [post-hoc], Simmons Lab (AID 2284007; active = hit-call score of the fitted dose curve at least 0.9, where 1 is the maximum). In outline:
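After the Seahorse oxygen-consumption sequence (basal, FCCP, rotenone/antimycin A; 72 min total), HepG2 viability was scored as ATP content by bioluminescence. Chemicals ran at seven concentrations up to 100 uM final for 90 min.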

The structures appear in SMILES notation. Results filed as inconclusive are left out. Active and inactive are the calls of the source. Rule for the calls, unless noted: active = hit-call score of the fitted dose curve at least 0.9, where 1 is the maximum; inactive = score below 0.9.

Consider `COc1cccc(-c2ccc(/C=C\CN3CCCCCC3)cc2Cl)c1`, for which the compound was classed as inactive in [1], in assay [4], in assay [5], in [6], in assay [7] and in [8]. The outcome in assay [9] was inactive. The AC50 in assay [2] and in assay [3] was 3.65 µM (active) throughout.
For `CC(C)=CCC/C(C)=C/CO`, the outcome in assay [1], in assay [4], in [5] and in assay [6] was inactive.
Turning to `C=CCCCCCCCCC(=O)O`, the compound was called inactive in assay [1] and in assay [10].
With `CCCCCCc1ccc(O)cc1O`, the compound was called inactive in assay [1], in [4], in [5], in [6] and in [8]. Moreover, the concentration at half-maximal activity (AC50) in [2] is 12.8 µM (active); in assay [3], 12.9 µM (active); in assay [7], 12.5 µM (active); in assay [9] it was 20 µM (active).
For `Fc1ccccc1[C@@H](F)COC1CCC(Nc2ncnc3[nH]ncc23)CC1` (stereo not given in full), the compound was called inactive in assay [1], in assay [10], in assay [4], in assay [5] and in assay [6].
For `CCOC(=O)CC(CC(=O)OCC)(OC(C)=O)C(=O)OCC`, the outcome in assay [4] and in assay [5] was inactive.
On to `CC(=O)OC[C@H]1O[C@@](COC(C)=O)(O[C@H]2O[C@H](COC(C)=O)[C@@H](OC(C)=O)[C@H](OC(C)=O)[C@H]2OC(C)=O)[C@@H](OC(C)=O)[C@@H]1OC(C)=O`, for which the result in assay [4] and in assay [5] was inactive.
Consider `O=C(NS(=O)(=O)/C=C/c1ccccc1)c1ccc(F)cc1Cl`, for which the outcome in assay [4] and in assay [5] was inactive.
Take `Cn1cnc([N+](=O)[O-])c1Sc1ncnc2nc[nH]c12`: the call in assay [2], in assay [3], in assay [4], in assay [5], in assay [6] and in assay [7] was inactive. Besides, the outcome in assay [8] and in assay [9] was inactive.
As to `CC1=CC(=O)CC(C)(C)C1`, the result in assay [4], in [5] and in [6] was inactive.
Turning to `O=C(O)c1cc(N=Nc2ccc(S(=O)(=O)Nc3ccccn3)cc2)ccc1O`, the AC50 in assay [2] was 0.00807 µM (active); in assay [3], 0.00818 µM (active); in assay [7], 0.0299 µM (active). In addition, the result in assay [4], in assay [5], in assay [6], in assay [8] and in assay [9] was inactive.
For the compound `CCCCC(CC)COC(=O)CCCCCCCCC(=O)OCC(CC)CCCC` (stereo not given), the outcome in assay [2], in assay [3], in assay [4], in assay [5], in assay [7] and in assay [8] was inactive. In addition, in [9], the compound was called inactive.
As for `CCCCCCCCO`, the outcome in assay [4] and in assay [5] was inactive.
As for `CC[C@H]1OC(=O)[C@H](C)[C@@H](O[C@H]2C[C@@](C)(OC)[C@@H](O)[C@H](C)O2)[C@H](C)[C@@H](O[C@@H]2O[C@H](C)C[C@H](N(C)C)[C@H]2O)[C@](C)(O)C[C@@H](C)C(=O)[C@H](C)[C@@H](O)[C@]1(C)O`, the compound was called inactive in assay [2], in assay [3], in [4], in assay [5], in assay [6] and in assay [7]. In addition, the compound was classed as inactive in assay [8] and in assay [9].
`CCCCCCCCCCCCCCCO`: the result in assay [4] and in [5] was inactive.
For the compound `CNCc1ccc(NC(=O)c2c[nH]c3c2C(=O)CCC3)cc1`, the result in [4] and in [5] was inactive.
Regarding `CC(C)CCO`, the outcome in assay [4] and in assay [5] was inactive.
For the compound `O=C(O)CC(O)C(=O)O` (stereo not given), the result in assay [4] and in [5] was inactive.
For `CN(C)c1ccc(Cc2ccc(N(C)C)cc2)cc1`, the result in assay [4] and in assay [5] was inactive.
Turning to `C[C@](N)(Cc1ccc(O)c(O)c1)C(=O)O`, the outcome in [4] and in [5] was inactive.
As for `Cc1ccc(C)c(O)c1`, the result in assay [4] and in assay [5] was inactive.
In the case of `CC(=O)OCCC(C)C`, the result in assay [4] and in [5] was inactive.
For the compound `CCCCCCCCCCCCc1ccccc1`, the outcome in assay [2], in assay [3], in assay [4], in assay [5], in assay [7] and in assay [8] was inactive. The call in assay [9] was inactive.
Consider `CCC(C)(C)C(=O)O[C@H]1C[C@@H](C)C=C2C=C[C@H](C)[C@H](CC[C@@H]3C[C@@H](O)CC(=O)O3)[C@H]21`, for which the compound was called inactive in assay [2], in assay [3], in [7], in [8] and in assay [9].
In the case of `C1N2CN3CN1CN(C2)C3`, the outcome in assay [4] and in assay [5] was inactive.
For the compound `CC/C(=C\C(=N/O)C(N)=O)C(C)[N+](=O)[O-]` (stereo not given), the outcome in assay [4], in assay [5] and in assay [6] was inactive.
`O=C(O)CCN(C1(C(=O)NO)CCCC1)S(=O)(=O)c1ccc(Oc2ccc(F)cc2)cc1`: the outcome in [2], in assay [3], in assay [4], in [5], in [6] and in [7] was inactive. For the same compound, the compound was called inactive in [8] and in assay [9].
For the compound `CC(C)CCCCCCOC(=O)c1ccc(C(=O)OCCCCCCC(C)C)c(C(=O)OCCCCCCC(C)C)c1`, the result in [4], in [5] and in [6] was inactive.
Take `CC[C@H](C)C(=O)O[C@H]1C[C@@H](C)C=C2C=C[C@H](C)[C@H](CC[C@@H]3C[C@@H](O)CC(=O)O3)[C@H]21`: the outcome in assay [4] and in assay [5] was inactive.
As to `O=C1CCCCCN1`, the outcome in [4] and in [5] was inactive.
For the compound `Oc1ccc2c(c1)-c1ccccc1C2`, the result in assay [4] and in assay [5] was inactive.
Take `O=c1n(CC2CO2)c(=O)n(CC2CO2)c(=O)n1CC1CO1` (stereo not given): the result in assay [4] and in assay [5] was inactive.
`CCCCC(CC)COC(=O)c1ccc(C(=O)OCC(CC)CCCC)cc1` (stereo not given): the result in assay [4] and in assay [5] was inactive.

Values taken from PubChem BioAssay (EPA / NIEHS).
